# Assay results from PubChem BioAssay.
# Unmarked numbers belong to inactive results. No rule for the calls is given here.
# Molecular target: Pantothenate synthetase (Mycobacterium tuberculosis (strain ATCC 25618 / H37Rv)) (UniProt P9WIL5)
# Test: Recombinant Mtb pantothenate synthetase (PanC) inhibitors, coupled enzyme, confirmatory (AID 375);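 also: 0% = full reaction with vehicle and 100% = no enzyme background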
# Conditions: coupled enzyme assay; at 10 µM, stronger effect = higher value
# Sequence of Pantothenate synthetase (Mycobacterium tuberculosis (strain ATCC 25618 / H37Rv)) (P9WIL5 whole entry, looked up): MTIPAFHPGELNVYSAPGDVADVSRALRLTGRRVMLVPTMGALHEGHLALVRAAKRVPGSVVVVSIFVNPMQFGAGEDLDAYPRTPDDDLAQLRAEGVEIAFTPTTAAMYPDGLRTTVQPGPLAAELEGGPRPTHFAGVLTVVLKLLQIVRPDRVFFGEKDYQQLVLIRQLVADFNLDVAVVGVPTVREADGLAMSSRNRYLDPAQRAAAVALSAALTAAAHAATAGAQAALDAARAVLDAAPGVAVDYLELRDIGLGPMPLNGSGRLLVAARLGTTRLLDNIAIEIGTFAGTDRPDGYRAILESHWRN
row,Structure (SMILES),inhibition [%]
1,CC1=C(C)[N+](=O)C2CCCCC2N1[O-] (stereo not given),3
2,CC(=O)N1CCN(S(=O)(=O)c2ccc(S(=O)(=O)NC3CC3)cc2)CC1,3
3,Cn1c(CN2CCOCC2)nnc1SCC(=O)NCCc1ccccc1,0
4,O=C(O)C1CC(=O)N(c2ccc(OCc3ccccc3Cl)cc2)C1 (stereo not given),0
5,CCOC(=O)c1[nH]c(C)c(C(=O)NCc2ccccn2)c1C,0
6,COc1cc2c(cc1OC)CN(Cc1nc3ccsc3c(=O)[nH]1)CC2,6
7,COCCn1nnnc1CN1CCC(Cc2ccccc2)CC1,0
8,O=C(NCCOC(=O)C1COc2ccccc2O1)C1COc2ccccc2O1 (stereo not given),0
9,CCc1ccccc1NC(=O)CSc1nc2n[nH]c(C)c2c(=N)n1-c1ccc(OC)cc1,0
10,C=CCn1c(SCC#N)nc2c(c1=O)C(C)(C)Cc1ccccc1-2,0
11,CCCn1c(SCC(=O)N2CCCc3ccccc32)nnc1-c1ccccn1,3
12,Cc1cccc(-n2ncc(C#N)c2N)c1,1
13,CCCOc1ccc(/C(O)=C2/C(=O)C(=O)N(CCCOC)C2c2ccncc2)cc1 (stereo not given),4
14,Cc1cc(C)cc(N2C(=O)C3C4C=CC(C4)C3C2=O)c1 (stereo not given),0
15,O=C(COc1ccccc1Cl)NCc1ccco1,3
16,CCOc1ccccc1NC(=O)CSc1c(C)n[nH]c1C,5
17,Cc1ccc(CCNC(=O)C2CCN(S(=O)(=O)c3cccc4nsnc34)CC2)cc1,6
18,Cc1nnc(SCC(=O)Nc2sc3c(c2C#N)CCCC3)[nH]c1=O,0
19,CCCc1ccc(C(C)NC(=O)c2cnccn2)cc1 (stereo not given),0
20,CC1(C)CNC(=O)c2sc(N3CCOCC3)nc2C1,0

row,Structure (SMILES),inhibition [%]
1,Cn1c(=O)c2c(ncn2CCO)n(C)c1=O,1
2,CCOC(=O)c1csc(NC(=O)C2CCCCC2)n1,2
3,CCOc1ccccc1C(=O)NCc1ccc2c(c1)OCO2,4
4,COc1ccc(-c2nnc(SCC#N)o2)cc1,0
5,Cc1c(NC(=O)C(C)OC(=O)C(NC(=O)c2ccco2)C(C)C)c(=O)n(-c2ccccc2)n1C (stereo not given),8
6,CC(C)OC(=O)CN1C(=O)C(C)(C)Oc2ccc(C(=O)NC3CC3)cc21,0
7,COc1ccc(NC(=O)CN(c2ccc(C)cc2)S(C)(=O)=O)c(OC)c1,4
8,O=C(NCCSc1c[nH]c2ccccc12)c1ccco1,0
9,COCc1[nH]nc2c1C(c1cc(OC)c(O)c(OC)c1)C(C#N)=C(N)O2 (stereo not given),0
10,Cn1c(=O)c2c(nc(N3CCN(c4ccccc4)CC3)n2CCCc2ccccc2)n(C)c1=O,0
11,CCCCn1nnc(NC(=O)c2cc3ccccc3o2)n1,0
12,Cc1ccc2c(c1)-c1c(cnn1CC(=O)NC(C)CCc1ccco1)CO2 (stereo not given),0
13,Nc1nc(-c2ccc(Cl)cc2)cc(C(F)(F)F)n1,0
14,O=C(CCCC(=O)N(CC(=O)NC1CCCCC1)Cc1ccc2c(c1)OCO2)Nc1ccccn1,2
15,O=C(COc1ccccc1)NCC(c1cccs1)N1CCOCC1 (stereo not given),4
16,CC(=O)Nc1c(C(=O)O)[nH]c2ccccc12,0
17,Cc1ccc2cc3cc(C(=O)N4CC(C)CC(C)C4)oc3nc2c1 (stereo not given),3
18,CC(C)(C)NC(=O)C(c1ccco1)N(C(=O)Cn1nnc(-c2ccc(F)cc2)n1)c1ccccc1F (stereo not given),5
19,COc1ccc(OC)c(NC(=O)CS(=O)(=O)c2ccccc2)c1,0
20,Cn1c(-c2ccc(F)cc2)cnc1SCC(=O)Nc1ccccc1N1CCOCC1,0
